The source made the active and inactive calls. Rule as the data show it, unless noted: active = nuclear beta-catenin stimulation mostly above about 4.2% (no sharp cut-off); inactive = mostly below about 10%.
Assays:
[1] = stimulators of nuclear beta-catenin in C2C12, primary screen, imaging, WNT3A-conditioned medium, mouse C2C12, NPC library (AID 1117326); conditions: stronger effect = higher value; also: reference of the scale not given here
[2] = stimulators of insulin release from INS-1E, primary screen, cell-based, 5 mM glucose, NPC library (AID 1117329;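 active = compound raises insulin release from rat beta cells at 5 mM glucose, no numeric limit stated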; also: reference of the scale not given here); conditions: rat INS-1E insulin secretion, at 10 µM, stronger effect = higher value
[3] = growth inhibition of GSK3B-pretreated HCT116 cells – cell-based, CellTiter-Glo, 0.2 to 20 µM (AID 1117336;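 active = compounds lowering colon cancer cell viability after pretreatment blocking the GSK3B kinase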); conditions: HCT116 viability after GSK3B inhibitor, at 20 µM, stronger effect = higher value
[4] = inhibition of endothelial tube formation, primary screen, imaging, VEGF stimulated, CD31 staining, tube area, NPC library (AID 1117340;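 active = compound that reduces growth-factor-driven endothelial tube area in a mixed cell culture, no cutoff stated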); conditions: VEGF-stimulated ADSC/ECFC co-culture, at 10 µM, stronger effect = higher value
[5] = glucagon-like peptide 1 release enhancers, primary assay, NCI-H716 cell line, NPC library (AID 1117341;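 active = compound raises GLP1 secretion from the human gut endocrine cells, with no numeric limit stated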; also: reference of the scale not given here); conditions: NCI-H716 cells, at 10 µM, stronger effect = higher value
[6] = HCT116 colon cancer cell growth inhibition, primary screen, CellTiter-Glo luminescence, NPC library (AID 1117342;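 active = compounds that lower survival of HCT116 colon cancer cells in the luminescence readout, no numeric limit stated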); conditions: at 20 µM (top of the series)
[7] = CellTiter-Glo luminescent readout of SW480 viability loss, NPC library primary (AID 1117343;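 active = compounds that lower viability of the colon cancer cells in the luminescence readout, with no numeric limit stated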); conditions: CellTiter-Glo luminescence; at 20 µM (top of the series)
[8] = decreased DLD-1 cellular survival, CellTiter-Glo luminescent readout, NPC compound collection, primary HTS (AID 1117346;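 active = compounds that lower survival of DLD-1 colon cancer cells in the luminescence readout, no cutoff given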); conditions: DLD-1 viability, CellTiter-Glo luminescence; at 20 µM (top of the series)
[9] = survival rescue of mitochondrial mutant cells in low glucose, primary screen, MELAS cybrids, Rieske KO mouse fibroblasts, CellTiter-Glo (AID 1508586;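 active = mean z-score across replicates of 1.96 or higher in either the MELAS or the Rieske mutant cell line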;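 also: z relative to plate mean and SD of compound and empty wells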)

| SMILES | nuclear beta-catenin stimulation ([1]; at 10 µM) | nuclear beta-catenin stimulation ([1]; stimulation, at 2 µM) | insulin secretion stimulation [2] | viability decrease [3] | tube area decrease [4] | GLP1 secretion stimulation [5] | inhibition of viability [6] | viability decrease (inhibition) [7] | viability decrease (inhibition) [8] | z-score ([9]; MELAS cybrid survival, CellTiter-Glo 48 h, stronger effect = higher value) | z-score ([9]; Rieske KO mouse fibroblast survival, CellTiter-Glo 72 h) |
| --- | --- | --- | --- | --- | --- | --- | --- | --- | --- | --- | --- |
| C[N+]1(CCF)[C@@H]2CC[C@H]1CC(OC(=O)C(O)(c1ccccc1)c1ccccc1)C2 (some centres not stated) | -2.1% (inactive) | 0.7% | -0.1% (inactive) | 4.8% (inactive) | 16.4% (inactive) | 4.4% (inactive) | 5.8% (inactive) | -2% (active) | -1.5% (inactive) | – | – |
| CCN(Cc1ccc(Cl)nc1)/C(=C/[N+](=O)[O-])NC | -0.1% (inactive) | 1.1% | 3.5% (inactive) | 3.9% (inactive) | -21.3% (inactive) | -4.7% (inactive) | -3.27% (inactive) | 13.3% (inactive) | 4.5% (inactive) | – | – |
| CCOP(=S)(OCC)O/N=C(\C#N)c1ccccc1 | -0.3% (inactive) | 0.3% | -1.4% (inactive) | -25.2% (inactive) | -2.3% (inactive) | -1.1% (inactive) | 0.2% (inactive) | 36.2% (inactive) | -6.4% (inactive) | – | – |
| C[C@]12Cc3nonc3C[C@@H]1CC[C@@H]1[C@@H]2CC[C@@]2(C)[C@H]1CC[C@]2(C)O | 2.5% (inactive) | 0.4% | -2.4% (inactive) | 38.9% (inactive) | 1.9% (inactive) | 3.3% (inactive) | 1.5% (inactive) | 118% (active) | 61% (active) | – | – |
| O=C(NC1NNC2NNC(c3cccnc3)CC21)C1CC1 (configuration not stated) | – | – | – | – | – | – | – | – | – | -1.09 (inactive) | -0.386 |
| CC(C)NCC(O)c1ccc([N+](=O)[O-])cc1 (configuration not stated) | -2.4% (inactive) | -1% | 5.1% (inactive) | -1% (inactive) | 15% (inactive) | -0.9% (inactive) | 17.5% (inactive) | 33.9% (active) | 1.9% (inactive) | – | – |
| COP(=S)(OC)Oc1ccc(S(=O)(=O)N(C)C)cc1 | -1.9% (inactive) | -0.5% | 0.3% (inactive) | -11.8% (inactive) | -6.5% (inactive) | -1.2% (inactive) | 4.9% (inactive) | 6.4% (inactive) | 0% (inactive) | – | – |
| CCC1(c2ccccc2)C(=O)N(COC)C(=O)N(COC)C1=O | 0.6% (inactive) | 0.4% | 0.35% (inactive) | 83.5% (active) | 4% (inactive) | 1.4% (inactive) | 96.3% (active) | 89.5% (active) | 62.9% (active) | – | – |
| O=C(O)c1cc(Oc2ccc(C(F)(F)F)cc2Cl)ccc1[N+](=O)[O-] | 1.4% (inactive) | 0.5% | 4.1% (inactive) | -10.9% (inactive) | 0.3% (inactive) | 3.1% (inactive) | 9.4% (inactive) | -9.4% (inactive) | -3.5% (inactive) | – | – |
| O=c1[nH]c2ccccc2n1C1CCNCC1 | 0.8% (inactive) | -0.9% | -0.9% (inactive) | -5% (inactive) | -5.4% (inactive) | 1.9% (inactive) | -8.2% (inactive) | -13.1% (inactive) | 7.3% (inactive) | – | – |
| CC(Cc1ccc2c(c1)OCO2)NCC(O)c1ccc(O)c(O)c1 (configuration not stated) | 2.6% (inactive) | -0.2% | 2.9% (inactive) | 38.3% (inactive) | 21.3% (inactive) | -2% (inactive) | 25.8% (inactive) | 40.4% (inactive) | 14.6% (inactive) | – | – |
| Cc1c(Cl)c(=O)oc2cc(OP(=O)(OCCCl)OCCCl)ccc12 | 0.5% (inactive) | 0% | 4.8% (inactive) | 12.2% (inactive) | 14.4% (inactive) | -2.3% (inactive) | 35.4% (inactive) | 29.5% (inactive) | 0.8% (inactive) | – | – |
| NNc1ccccc1 | 0.8% (inactive) | 2.4% | -1.6% (inactive) | 14.6% (inactive) | 26.7% (inactive) | 3.7% (inactive) | -3.85% (inactive) | 45% (inactive) | 21.2% (inactive) | – | – |
| CCC(C)(C)c1ccc(O)cc1 | 0.6% (inactive) | -0.2% | -1% (inactive) | -20.2% (inactive) | 9.4% (inactive) | 6.1% (inactive) | 0.6% (inactive) | -13% (inactive) | -2.4% (inactive) | – | – |
| Cc1nnc2n1-c1sc(CCc3ccc(CC(C)C)cc3)cc1C(c1ccccc1Cl)=NC2C (configuration not stated) | -1% (inactive) | 3.8% | 4.1% (inactive) | 110% (active) | 48.1% (active) | 20.1% (active) | 113% (active) | 134% (active) | 102% (active) | – | – |
| CC(C)=CC1C(C(=O)OCN2C(=O)C3=C(CCCC3)C2=O)C1(C)C (configuration not stated) | 2.5% (inactive) | 0.7% | -1.8% (inactive) | 34.8% (inactive) | 16% (inactive) | -0.5% (inactive) | 38.2% (inactive) | 63% (active) | 5% (inactive) | – | – |
